Reference: PubChem BioAssay
The source made the active and inactive calls.

Key:
Albumin (Bos taurus) = Albumin (Bos taurus) (UniProt P02769); experiment: compounds binding labelled BSA control protein – biochemical, small-molecule microarray, Alexa647 label, 635/667 nm fluorescence, artefact control for SMM control protein annotation, profiling panel (AID 1118); conditions: BSA-A647 binding, fluorescence 635 nm, higher = more signal;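 further: score merges 667 nm emission intensity and signal-to-noise per printed compound spot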
Sequence of Albumin (Bos taurus) (P02769 whole entry, looked up): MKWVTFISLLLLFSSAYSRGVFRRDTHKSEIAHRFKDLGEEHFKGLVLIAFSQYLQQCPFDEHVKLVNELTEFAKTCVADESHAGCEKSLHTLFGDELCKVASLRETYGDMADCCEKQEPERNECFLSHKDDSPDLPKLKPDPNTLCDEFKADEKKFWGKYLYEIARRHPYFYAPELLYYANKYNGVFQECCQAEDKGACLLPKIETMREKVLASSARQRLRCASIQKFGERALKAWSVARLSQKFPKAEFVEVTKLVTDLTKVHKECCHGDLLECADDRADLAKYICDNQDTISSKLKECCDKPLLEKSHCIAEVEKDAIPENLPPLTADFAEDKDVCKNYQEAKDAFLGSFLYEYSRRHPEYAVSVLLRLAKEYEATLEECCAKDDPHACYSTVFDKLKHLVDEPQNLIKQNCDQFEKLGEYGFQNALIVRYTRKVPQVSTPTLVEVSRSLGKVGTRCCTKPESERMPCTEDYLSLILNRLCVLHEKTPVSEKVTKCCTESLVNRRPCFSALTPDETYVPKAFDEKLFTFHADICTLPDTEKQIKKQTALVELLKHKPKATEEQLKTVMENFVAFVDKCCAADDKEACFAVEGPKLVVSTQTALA

[1] = probe aXIP binding to arrayed compounds – biochemical, NeuroSMM set, 635/667 nm fluorescence, primary screen (AID 1119); conditions: small-molecule microarray, higher = more signal, called active from +8 up or from −8 down;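 further: probe is the protein aXip251-270 applied at 1 µg/mL to compound-printed slides; binding of probe to printed compounds measured as 667 nm fluorescence plus signal to noise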
[2] = probe aNOTCH3 binding on compound microarray – biochemical, small-molecule microarray, 635/667 nm fluorescence, primary screen (AID 1120); conditions: higher = more signal;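 further: probe is a biotin-tagged antibody raised against NOTCH3 rather than NOTCH3 protein; score merges spot fluorescence near 667 nm with spot signal to noise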
[3] = probe aNOTCH2 binding on compound microarray – biochemical, small-molecule microarray, 635/667 nm fluorescence, primary screen (AID 1121); conditions: higher = more signal;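 further: score merges feature fluorescence read at 667 nm with its signal to noise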
[4] = biological target: Carbonic anhydrase 2 (Homo sapiens) (UniProt P00918); experiment: compounds binding carbonic anhydrase 2 – biochemical, small-molecule microarray, Alexa647-labelled CAII, profiling panel (AID 1122); conditions: CAII-A647 binding fluorescence, higher = more signal
[5] = COS7 lysate on small-molecule microarray, probe aHis, 635 nm (AID 1123); conditions: COS7 cell lysate, fluorescence, higher = more signal;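 further: z-score combines 667nm fluorescence intensity with signal-to-noise per printed compound spot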
[6] = probe aLAP1 signal on lysate-treated microarray – cell lysate, small-molecule microarray, COS7 lysate, primary screen (AID 1124); conditions: probe aLAP1, fluorescence, higher = more signal;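 further: lysate comes from COS7 cells expressing LAP1 and is applied at 0.3 µg/mL; score merges spot fluorescence near 667 nm with signal-to-noise over triplicate slides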
Sam68 (KHDRBS1) = experiment: compounds binding KHDRBS1 protein – biochemical, small-molecule microarray, 635 nm fluorescence, primary screen (AID 1125); conditions: higher = more signal;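 further: score merges 667 nm channel intensity with signal to noise over triplicate slides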
[7] = test system: Chordin-like protein 2 (CHRDL2); experiment: compounds binding chordin-like 2 – biochemical, small-molecule microarray, 635 nm fluorescence, primary screen (AID 1126); conditions: fluorescence 635 nm, higher = more signal;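 further: printed compound slides probed with Chrdl2 protein at 4 µg/mL for 1 h at 4 C; score merges 667 nm emission intensity with signal to noise over three replicate slides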
[8] = biological target: Concanavalin-A (Canavalia ensiformis) (UniProt P02866); experiment: compounds binding concanavalin A lectin – biochemical, small-molecule microarray, Alexa647 label, 635 nm, artefact control for SMM control protein annotation, primary screen (AID 1127); conditions: ConA-A647 binding fluorescence, higher = more signal;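 further: z combines 667 nm emission intensity with signal-to-noise across three replicate slides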
Sequence of Concanavalin-A (Canavalia ensiformis) (P02866 whole entry, looked up): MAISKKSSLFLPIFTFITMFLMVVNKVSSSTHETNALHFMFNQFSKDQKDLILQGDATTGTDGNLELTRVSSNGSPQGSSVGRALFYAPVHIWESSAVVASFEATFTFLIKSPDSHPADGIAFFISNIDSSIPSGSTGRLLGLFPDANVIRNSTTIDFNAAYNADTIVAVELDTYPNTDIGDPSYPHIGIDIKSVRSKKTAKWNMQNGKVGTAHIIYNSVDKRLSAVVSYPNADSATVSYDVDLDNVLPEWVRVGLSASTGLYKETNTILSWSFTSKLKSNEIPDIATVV

| SMILES | composite z-score (Albumin (Bos taurus)) | composite Z-score [1] | composite z-score [2] | composite z-score [3] | composite z-score [4] | composite z-score [5] | composite z-score [6] | composite z-score (Sam68 (KHDRBS1)) | composite z-score [7] | composite z-score [8] |
| --- | --- | --- | --- | --- | --- | --- | --- | --- | --- | --- |
| COc1ccc([Si](C)(C)[C@H]2[C@H](CC(=O)N3Cc4ccccc4C[C@H]3CO)O[C@@]3(C(=O)N(Cc4cccc(N5CCOC5=O)c4)c4ccccc43)[C@@H]2C)cc1 | -0.89 | 0.55 (inactive) | -0.0077 | -0.104 | 0.574 | 0.784 | 0.0161 | 0.847 | 1.45 | 0.791 |
| COCCOC(=O)N1C(=O)[C@@]2(c3cc(C#CCNC(N)=O)ccc31)[C@H](c1ccc(OCCO)cc1)N1[C@H](c3ccccc3)[C@H](c3ccccc3)OC(=O)[C@H]1[C@@H]2C(=O)Nc1nc2ccccc2s1 | -0.76 | -0.0202 (inactive) | -0.124 | -0.126 | 0.277 | 0.447 | 0.338 | 0.289 | 0.903 | 0.915 |
| CO[C@@H]1COC(=O)[C@H](C)NC(=O)CC=C[C@@H](C)[C@H](NS(=O)(=O)c2ccc(C)cc2)COC(=O)CC=C[C@@H]1C | -0.471 | 0.237 (inactive) | 0.0066 | -0.0554 | -0.185 | 0.0657 | -0.319 | -0.354 | -0.0932 | -0.809 |
| CN1C(=O)C2C=CC(C(O)c3ccc(N(C)C)cc3)N(Nc3ccc([N+](=O)[O-])cc3[N+](=O)[O-])C2C1=O (stereo not given) | 0.944 | -0.399 (inactive) | 0.586 | 0.0683 | 0.729 | 2.72 | 1.4 | 1.21 | 0.556 | 0.884 |
| O=C1OCCC/C=C\[C@H]2OC34C=CCN(CCN5CCOCC5)C(=O)[C@H]3N(CCCCCO)C(=O)[C@@H]4C12 (stereo not given in full) | -1.22 | 1.39 (inactive) | -0.246 | -0.162 | 0.816 | -0.687 | -0.401 | -0.369 | -1.15 | -0.167 |
| C[C@@H]1CC[C@H]2C(=O)N3CCC[C@H]3C(=O)N2[C@H]1c1ccc(Br)cc1 | -0.295 | 0.734 (inactive) | -0.261 | -0.174 | -0.213 | 0.233 | 0.123 | -0.0235 | 0.536 | -0.377 |
| CCCC[C@@H]1C[C@H]1[C@@H](NC(=O)c1ccccc1)c1ccccc1C(F)(F)F | 1.01 | -0.814 (inactive) | 0.0493 | 0.0116 | 0.412 | 3.03 | 0.13 | 1.14 | 0.377 | 1.17 |
| COC(=O)[C@@]1(Cc2ccc(OC)cc2)[C@H]2c3cc(C(=O)N(C)C)n(CCc4ccc(OC)c(Br)c4)c3C[C@H]2CN1C(=O)c1ccccc1 | 1.11 | -0.665 (inactive) | 0.831 | 0.395 | 0.718 | 2.9 | 0.482 | 1.29 | -1.11 | 1.2 |
| C[N+](C)(C)CCCCNC(=O)[C@H]1C[C@H]2C(=O)NCC(=O)N2[C@H]1c1cccc(OCCO)c1 | -1.39 | 1.49 (inactive) | 0.147 | -0.112 | 0.454 | 0.961 | 0.258 | 1.05 | 1.45 | 1.12 |
| CCCNC(=O)[C@@H]1c2ccccc2C(=O)N(C2CCCCC2)[C@H]1c1ccc(CO)cc1 | 0.334 | 0.474 (inactive) | 0.103 | -0.106 | 0.293 | 2.72 | 0.711 | 1.29 | 0.179 | 1.03 |
| Cc1ccccc1C(O)C1C=CC2C(=O)N(c3ccccc3)C(=O)C2N1Nc1ccc(C#N)cc1 (stereo not given) | 1.04 | 1.4 (inactive) | 0.841 | 0.417 | 0.652 | 2.87 | 1.37 | 1.31 | 0.632 | 1.18 |
| O=C1OCC=C[C@H]2OC34C=CCN(Cc5ccccc5)C(=O)[C@H]3N(CCO)C(=O)[C@@H]4[C@@H]12 (stereo not given in full) | 0.661 | 0.383 (inactive) | -0.248 | -0.177 | 0.824 | 0.666 | -0.0963 | -0.72 | -1.82 | -0.403 |
| CC(C)N1CC=CC23O[C@@H]4/C=C\CCCOC(=O)C4[C@H]2C(=O)N(CCO)[C@@H]3C1=O (stereo not given in full) | 0.767 | 1.95 (inactive) | -0.0918 | -0.0874 | 0.893 | 0.572 | 1.43 | 0.534 | -1.4 | 0.329 |
| Cc1ccc(N2C(=O)c3ccccc3[C@](C)(C(=O)NCC(C)C)[C@@H]2c2ccc(CO)cc2)nc1 | -1.09 | 0.917 (inactive) | -0.278 | -0.126 | 0.265 | 0.437 | -0.115 | -0.68 | -0.233 | -1.92 |
| CC(=O)NCCCC[C@@H]1NC(=O)[C@@H]2C[C@H](C(=O)NCc3ccc(F)cc3)[C@H](c3cccc(OCCO)c3)N2C1=O | 0.188 | 0.328 (inactive) | -0.226 | 0.0383 | 0.659 | 1.07 | 0.19 | 0.506 | 0.174 | 0.474 |
| CN1C2C=C(c3ccc(CO)cc3)C(C3C(=O)N(C(N)=O)C(=O)C32)C1c1cccs1 (stereo not given) | -0.444 | 0.173 (inactive) | 0.0261 | -0.162 | 0.704 | 0.4 | -0.342 | 0.0726 | -0.934 | -0.0029 |
| CCC#CCN(Cc1ccccc1Br)[C@H](/C=C/c1ccccc1)[C@@H](O)Cc1ccccc1 | -0.904 | 0.12 (inactive) | -0.132 | -0.145 | -0.225 | 0.301 | 0.162 | -1.13 | -1.16 | -0.779 |

| SMILES | composite z-score (Albumin (Bos taurus)) | composite Z-score [1] | composite z-score [2] | composite z-score [3] | composite z-score [4] | composite z-score [5] | composite z-score [6] | composite z-score (Sam68 (KHDRBS1)) | composite z-score [7] | composite z-score [8] |
| --- | --- | --- | --- | --- | --- | --- | --- | --- | --- | --- |
| CC(C)[Si](OCCCNS(=O)(=O)c1ccc(Br)cc1)(C(C)C)C(C)C | 0.406 | -0.495 (inactive) | 0.107 | -0.0877 | 0.0774 | 0.468 | 0.194 | 1.33 | 0.29 | 1.08 |
| CCCCO[C@H]1C[C@H]2C(Br)=C[C@@]1(CO)C(=O)[C@]21CO1 | -1.23 | -0.442 (inactive) | -0.0647 | -0.201 | -0.548 | 0.124 | -0.139 | 0.362 | 0.569 | 0.153 |
| CC[C@@H]1C=C(C(=O)O)[C@H](c2ccccc2)N1S(=O)(=O)c1ccc([N+](=O)[O-])cc1 | 0.938 | 0.0692 (inactive) | 0.0793 | -0.0983 | 0.514 | 2.43 | 0.612 | 1.04 | -0.812 | 0.942 |
| O=C1c2ccccc2[C@](Cc2ccccc2I)(C(=O)NCC(F)(F)F)[C@H](c2ccc(CO)cc2)N1Cc1ccccc1C(F)(F)F | 0.89 | 0.34 (inactive) | -0.099 | -0.175 | 0.411 | 1.58 | 0.494 | 1.32 | -0.324 | 0.609 |
| COc1ccc(-c2cc3c(c(-c4ccccc4)n2)[Si](C(C)C)(C(C)C)O[C@H]3c2ccccc2)cn1 | 0.843 | 0.0861 (inactive) | 0.201 | -0.0349 | -0.0177 | 0.263 | -0.0375 | 0.723 | 0.288 | 0.165 |
| CC(C)(C)OC(=O)CC[C@]1(C(=O)N2CCCCC2)N=C(c2ccc(OCCCO)cc2)O[C@H]1c1ccccc1 | 0.806 | -0.0084 (inactive) | 0.261 | -0.127 | 0.741 | 2.94 | 0.708 | 1.28 | 0.261 | 1.13 |
| NC(=O)NCC#Cc1ccc2c(c1)[C@]1(C(=O)N2)[C@H](c2ccccc2OCCO)N2[C@H](c3ccccc3)[C@H](c3ccccc3)OC(=O)[C@H]2[C@@H]1C(=O)N1CCN(c2ncccn2)CC1 | 0.0405 | 0.39 (inactive) | 0.0539 | -0.0907 | 0.335 | 1.82 | 0.614 | 1.29 | 0.326 | 0.946 |
| CO[C@H]1COC(=O)[C@H](Cc2ccccc2)NC(=O)CC=C[C@@H](C)[C@H](OC)COC(=O)CC=C[C@@H]1C | -0.108 | -0.225 (inactive) | 0.0319 | -0.0211 | -0.142 | 0.199 | -0.47 | 0.588 | 0.53 | 0.296 |
| Cc1ccc(S[C@]2(C(=O)NC(C)C)CC(=O)N(Cc3cc(C(F)(F)F)cc(C(F)(F)F)c3)[C@@H]2c2ccc(CO)cc2I)cc1 | -1.25 | 0.0296 (inactive) | -0.313 | -0.14 | 0.788 | 1.31 | 0.917 | -0.733 | -1.21 | -0.442 |
| CC(=O)NCCCC[C@@H]1NC(=O)[C@@H]2C[C@H](C(=O)NCCCCCCN(C)C)[C@H](c3ccc(O)cc3)N2C1=O | -0.853 | 0.67 (inactive) | -0.0396 | 0.112 | 0.57 | 1.92 | -0.234 | 1.32 | 1.44 | 1.21 |
| Cc1ccc(N2C(=O)c3ccccc3[C@@H](C(=O)NCC(F)(F)F)[C@@H]2c2ccc(CO)cc2)nc1 | -0.0791 | 0.352 (inactive) | -0.185 | -0.0674 | 0.844 | -0.786 | -0.415 | -1.85 | -2.4 | -1.9 |
| Cc1ccc([C@@H]2CC=C(C(=O)O)[C@H](c3ccccc3)N2S(=O)(=O)c2ccc(C)cc2)cc1 | 1.02 | 1.1 (inactive) | 0.254 | 0.0344 | 0.546 | 2.36 | 0.581 | 1.31 | -2.11 | 1.22 |
| N#Cc1ccc(NN2C(C(O)c3ccc(I)cc3)C=CC3C(=O)N(c4ccccc4)C(=O)C32)cc1 (stereo not given) | 0.946 | 0.128 (inactive) | 0.212 | 0.139 | 0.74 | 2.21 | -0.809 | 1.29 | -0.389 | 1.12 |
| COCC(=C=CC[C@H](O)c1ccc(OCCO)cc1)C[C@H](O)c1ccccn1 | -0.769 | 1.14 (inactive) | -0.217 | -0.0942 | 0.603 | 0.257 | -0.0662 | 0.359 | -0.6 | 0.0109 |
| C=CC[C@]1(C(=O)O)N=C(c2ccc(OCCCO)cc2)O[C@H]1c1ccccc1N=[N+]=[N-] | 0.548 | 0.0407 (inactive) | 0.0807 | -0.159 | 0.668 | 1.45 | 1.24 | 0.0203 | -0.37 | 0.642 |
| COCCOC(=O)N1C(=O)[C@@]2(c3cc(C#CC4(O)CCCCCC4)ccc31)[C@H](C(=O)N1CCCCCCC1)[C@H]1C(=O)O[C@H](c3ccccc3)[C@H](c3ccccc3)N1[C@@H]2c1ccc(O)cc1 | -0.653 | 0.108 (inactive) | 0.885 | 0.337 | 0.485 | 2.62 | -0.139 | 1.3 | 0.519 | 1.08 |
